# Measured values from PMC7862700, “An all-to-all approach to the identification of sequence-specific readers for epigenetic DNA modifications on cytosine”.
# Experiments:
# Assay in all cases: DAPPL (digital affinity profiling via proximity ligation, sequencing); 10 mM Tris-HCl pH 7.5, 50 mM NaCl, 1 mM DTT, 4% glycerol, room temperature, 30 min; GST-TFs on glutathione beads, 16-mer random dsDNA library, 0.1% formaldehyde crosslink after washing; high values mean tight binding
# FEV = biological target: T1, FEV (Homo sapiens, UniProt Q99581 1-238); settings: protein: recombinant; tags: N-terminal GST; dsDNA, one strand shown
# T1 sequence: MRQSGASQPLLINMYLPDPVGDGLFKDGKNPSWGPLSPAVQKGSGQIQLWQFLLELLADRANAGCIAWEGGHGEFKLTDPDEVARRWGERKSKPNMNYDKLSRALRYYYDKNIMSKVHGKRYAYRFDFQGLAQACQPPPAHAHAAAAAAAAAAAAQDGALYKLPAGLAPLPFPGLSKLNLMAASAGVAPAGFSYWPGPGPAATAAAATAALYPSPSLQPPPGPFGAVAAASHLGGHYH
# Procedure, shortened: (§1)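 Yeast served to express human transcription factors as GST fusions, which were then captured on glutathione beads and labelled with DNA barcodes. Pooled with a tag-only sample, they were incubated with 200 nmole of a 16-mer random double-stranded DNA library for 30 min at room temperature in Tris/NaCl/DTT/glycerol buffer, washed, crosslinked with 0.1% formaldehyde, ligated by proximity, amplified by PCR and sequenced. Dividing each hexamer's read frequency for a factor by its frequency for the tag-only sample gives the binding signal.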
# ETV5 = ETV5 (Homo sapiens, UniProt P41161 1-510); settings: protein: recombinant; tags: N-terminal GST; dsDNA, one strand shown
# Procedure, shortened: as §1
# HSF1 = HSF1 (Homo sapiens, UniProt Q00613 1-529); settings: protein: recombinant; tags: N-terminal GST; chain copies: 3; dsDNA, one strand shown
# Procedure, shortened: as §1
# SPIC = biological target: T2, SPIC (Homo sapiens, UniProt Q8N5J4 1-248); settings: protein: recombinant; tags: N-terminal GST; dsDNA, one strand shown
# T2 sequence: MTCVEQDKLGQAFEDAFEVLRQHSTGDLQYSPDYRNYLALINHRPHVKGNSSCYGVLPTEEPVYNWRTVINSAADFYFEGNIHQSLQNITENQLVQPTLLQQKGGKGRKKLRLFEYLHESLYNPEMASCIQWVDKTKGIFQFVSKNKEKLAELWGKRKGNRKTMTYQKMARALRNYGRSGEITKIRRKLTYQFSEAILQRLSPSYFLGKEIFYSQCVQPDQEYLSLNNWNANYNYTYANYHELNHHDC
# Procedure, shortened: as §1
# ELF4 = ELF4 (Homo sapiens, UniProt Q99607 1-663); settings: protein: recombinant; tags: N-terminal GST; dsDNA, one strand shown
# Procedure, shortened: as §1
# ELK4 = biological target: T3, ELK4 (Homo sapiens, UniProt P28324-2 1-405); settings: protein: recombinant; tags: N-terminal GST; dsDNA, one strand shown
# T3 sequence: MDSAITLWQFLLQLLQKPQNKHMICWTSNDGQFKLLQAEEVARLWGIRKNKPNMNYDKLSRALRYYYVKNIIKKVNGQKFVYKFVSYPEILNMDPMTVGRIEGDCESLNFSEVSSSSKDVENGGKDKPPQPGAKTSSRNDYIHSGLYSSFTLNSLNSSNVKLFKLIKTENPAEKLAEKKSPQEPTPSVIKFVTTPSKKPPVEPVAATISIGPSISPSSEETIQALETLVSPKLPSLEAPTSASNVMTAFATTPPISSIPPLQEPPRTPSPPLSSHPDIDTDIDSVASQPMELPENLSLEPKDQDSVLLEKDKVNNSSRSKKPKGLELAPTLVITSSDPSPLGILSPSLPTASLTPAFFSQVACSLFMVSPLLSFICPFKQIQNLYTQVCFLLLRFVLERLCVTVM
# Procedure, shortened: as §1
# ETV2 = biological target: T4, ETV2 (Homo sapiens, UniProt O00321 1-342); settings: protein: recombinant; tags: N-terminal GST; dsDNA, one strand shown
# T4 sequence: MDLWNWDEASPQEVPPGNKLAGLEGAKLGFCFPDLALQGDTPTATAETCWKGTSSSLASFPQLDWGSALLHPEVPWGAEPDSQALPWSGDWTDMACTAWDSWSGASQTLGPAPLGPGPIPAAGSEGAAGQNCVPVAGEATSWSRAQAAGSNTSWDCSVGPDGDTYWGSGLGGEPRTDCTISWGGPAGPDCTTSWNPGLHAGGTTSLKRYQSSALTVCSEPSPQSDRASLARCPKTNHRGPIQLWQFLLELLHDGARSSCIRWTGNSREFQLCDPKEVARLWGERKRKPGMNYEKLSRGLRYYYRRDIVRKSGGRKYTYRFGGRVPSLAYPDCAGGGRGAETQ
# Procedure, shortened: as §1
# ELF3 = biological target: T5, ELF3 (Homo sapiens, UniProt P78545 1-371); settings: protein: recombinant; tags: N-terminal GST; dsDNA, one strand shown
# T5 sequence: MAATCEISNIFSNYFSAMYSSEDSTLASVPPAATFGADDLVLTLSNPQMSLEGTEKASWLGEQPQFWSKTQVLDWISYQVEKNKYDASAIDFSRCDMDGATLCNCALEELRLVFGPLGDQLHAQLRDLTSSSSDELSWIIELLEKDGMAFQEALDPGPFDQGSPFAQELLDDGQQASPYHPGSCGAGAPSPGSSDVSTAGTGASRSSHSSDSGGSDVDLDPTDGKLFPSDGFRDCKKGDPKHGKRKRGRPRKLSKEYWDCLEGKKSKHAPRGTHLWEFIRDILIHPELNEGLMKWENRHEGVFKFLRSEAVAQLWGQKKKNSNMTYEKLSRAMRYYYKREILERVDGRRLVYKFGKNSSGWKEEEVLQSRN
# Procedure, shortened: as §1
# CRX = CRX (Homo sapiens, UniProt O43186 1-299); settings: protein: recombinant; tags: N-terminal GST; dsDNA, one strand shown
# Procedure, shortened: as §1
# ETV1 = ETV1 (Homo sapiens, UniProt P50549 1-477); settings: protein: recombinant; tags: N-terminal GST; dsDNA, one strand shown
# Procedure, shortened: as §1
# ERF = biological target: T6, ERF (Homo sapiens, UniProt P50548 1-548); settings: protein: recombinant; tags: N-terminal GST; dsDNA, one strand shown
# T6 sequence: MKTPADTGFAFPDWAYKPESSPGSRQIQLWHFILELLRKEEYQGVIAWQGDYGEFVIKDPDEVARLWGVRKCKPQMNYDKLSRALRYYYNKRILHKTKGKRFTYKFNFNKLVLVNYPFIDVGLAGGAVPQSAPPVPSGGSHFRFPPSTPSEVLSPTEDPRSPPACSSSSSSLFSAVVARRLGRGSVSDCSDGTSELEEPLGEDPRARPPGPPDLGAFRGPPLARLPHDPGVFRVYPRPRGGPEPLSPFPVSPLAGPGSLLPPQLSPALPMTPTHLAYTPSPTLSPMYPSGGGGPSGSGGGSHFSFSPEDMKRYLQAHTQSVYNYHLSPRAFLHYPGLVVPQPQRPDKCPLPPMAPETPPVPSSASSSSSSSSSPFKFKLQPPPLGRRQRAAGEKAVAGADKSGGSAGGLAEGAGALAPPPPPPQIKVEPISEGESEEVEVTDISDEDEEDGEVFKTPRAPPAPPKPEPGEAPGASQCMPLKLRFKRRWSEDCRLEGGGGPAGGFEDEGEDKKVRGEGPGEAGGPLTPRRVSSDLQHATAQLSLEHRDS
# Procedure, shortened: as §1
# ETV3L = biological target: T7, ETV3L (Homo sapiens, UniProt Q6ZN32 1-361); settings: protein: recombinant; tags: N-terminal GST; dsDNA, one strand shown
# T7 sequence: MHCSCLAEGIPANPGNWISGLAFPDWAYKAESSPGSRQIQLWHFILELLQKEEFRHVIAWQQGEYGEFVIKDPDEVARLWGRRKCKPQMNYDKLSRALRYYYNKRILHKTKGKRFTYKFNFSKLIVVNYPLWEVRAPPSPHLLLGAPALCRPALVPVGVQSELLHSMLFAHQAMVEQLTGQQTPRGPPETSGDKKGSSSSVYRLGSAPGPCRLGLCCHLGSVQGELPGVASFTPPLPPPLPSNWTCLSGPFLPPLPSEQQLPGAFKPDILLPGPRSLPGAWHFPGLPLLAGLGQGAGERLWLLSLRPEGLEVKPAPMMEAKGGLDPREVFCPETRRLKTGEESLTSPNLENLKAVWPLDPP
# Procedure, shortened: as §1
# ETS2 = biological target: T8, ETS2 (Homo sapiens, UniProt P15036 1-469); settings: protein: recombinant; tags: N-terminal GST; dsDNA, one strand shown
# T8 sequence: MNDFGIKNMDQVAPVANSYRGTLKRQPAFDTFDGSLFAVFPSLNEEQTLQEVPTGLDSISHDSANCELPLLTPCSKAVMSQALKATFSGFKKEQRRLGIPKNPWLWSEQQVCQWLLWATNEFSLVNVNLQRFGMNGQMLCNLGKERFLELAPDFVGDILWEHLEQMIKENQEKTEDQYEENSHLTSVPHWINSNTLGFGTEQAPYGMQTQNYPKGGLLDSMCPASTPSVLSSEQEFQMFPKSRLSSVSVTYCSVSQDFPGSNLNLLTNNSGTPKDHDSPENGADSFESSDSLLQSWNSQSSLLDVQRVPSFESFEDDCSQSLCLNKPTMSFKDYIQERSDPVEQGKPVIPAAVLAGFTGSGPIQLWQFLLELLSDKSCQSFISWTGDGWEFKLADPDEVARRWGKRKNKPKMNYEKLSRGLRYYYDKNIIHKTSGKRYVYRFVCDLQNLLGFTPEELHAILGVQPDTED
# Procedure, shortened: as §1
# SPDEF = biological target: T9, SPDEF (Homo sapiens, UniProt O95238 1-335); settings: protein: recombinant; tags: N-terminal GST; dsDNA, one strand shown
# T9 sequence: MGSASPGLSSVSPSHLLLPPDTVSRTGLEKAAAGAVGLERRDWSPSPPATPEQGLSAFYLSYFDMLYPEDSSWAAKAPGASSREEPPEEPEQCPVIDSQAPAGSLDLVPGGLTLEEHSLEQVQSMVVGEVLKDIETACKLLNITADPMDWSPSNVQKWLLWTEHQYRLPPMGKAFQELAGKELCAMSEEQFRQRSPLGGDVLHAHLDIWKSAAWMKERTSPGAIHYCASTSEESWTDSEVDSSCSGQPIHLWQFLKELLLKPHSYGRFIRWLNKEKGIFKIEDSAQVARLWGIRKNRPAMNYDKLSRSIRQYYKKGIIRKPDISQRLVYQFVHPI
# Procedure, shortened: as §1
# ETV7 = biological target: T10, ETV7 (Homo sapiens, UniProt Q9Y603 1-341); settings: protein: recombinant; tags: N-terminal GST; dsDNA, one strand shown
# T10 sequence: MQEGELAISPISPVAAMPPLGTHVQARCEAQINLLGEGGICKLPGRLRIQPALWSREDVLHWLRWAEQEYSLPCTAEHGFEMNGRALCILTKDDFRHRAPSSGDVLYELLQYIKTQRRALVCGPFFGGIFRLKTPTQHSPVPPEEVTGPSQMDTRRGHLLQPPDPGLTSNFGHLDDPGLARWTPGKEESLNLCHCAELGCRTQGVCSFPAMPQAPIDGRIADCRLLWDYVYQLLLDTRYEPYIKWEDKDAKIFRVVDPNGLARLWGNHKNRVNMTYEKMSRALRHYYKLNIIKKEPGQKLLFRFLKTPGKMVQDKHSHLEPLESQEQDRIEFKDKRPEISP
# Procedure, shortened: as §1
# ELF5 = biological target: T11, ELF5 (Homo sapiens, UniProt Q9UKW6-2 1-255); settings: protein: recombinant; tags: N-terminal GST; dsDNA, one strand shown
# T11 sequence: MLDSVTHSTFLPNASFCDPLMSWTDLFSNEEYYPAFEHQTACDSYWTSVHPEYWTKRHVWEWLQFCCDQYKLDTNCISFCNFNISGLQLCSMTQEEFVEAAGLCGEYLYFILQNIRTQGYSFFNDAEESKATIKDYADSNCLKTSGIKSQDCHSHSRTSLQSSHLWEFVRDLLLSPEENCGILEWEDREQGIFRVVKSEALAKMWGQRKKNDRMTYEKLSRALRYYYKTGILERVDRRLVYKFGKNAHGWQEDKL
# Procedure, shortened: as §1
# ETV3 = biological target: T12, ETV3 (Homo sapiens, UniProt P41162-2 1-143); settings: protein: recombinant; tags: N-terminal GST; dsDNA, one strand shown
# T12 sequence: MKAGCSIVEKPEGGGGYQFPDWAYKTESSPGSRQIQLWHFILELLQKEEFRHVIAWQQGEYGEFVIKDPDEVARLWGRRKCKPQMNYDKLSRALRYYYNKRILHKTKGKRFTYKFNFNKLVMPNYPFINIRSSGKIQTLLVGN
# Procedure, shortened: as §1
# ETV6 = ETV6 (Homo sapiens, UniProt P41212 1-452); settings: protein: recombinant; tags: N-terminal GST; dsDNA, one strand shown
# Procedure, shortened: as §1
# HSF1, sequence (Q00613 whole entry): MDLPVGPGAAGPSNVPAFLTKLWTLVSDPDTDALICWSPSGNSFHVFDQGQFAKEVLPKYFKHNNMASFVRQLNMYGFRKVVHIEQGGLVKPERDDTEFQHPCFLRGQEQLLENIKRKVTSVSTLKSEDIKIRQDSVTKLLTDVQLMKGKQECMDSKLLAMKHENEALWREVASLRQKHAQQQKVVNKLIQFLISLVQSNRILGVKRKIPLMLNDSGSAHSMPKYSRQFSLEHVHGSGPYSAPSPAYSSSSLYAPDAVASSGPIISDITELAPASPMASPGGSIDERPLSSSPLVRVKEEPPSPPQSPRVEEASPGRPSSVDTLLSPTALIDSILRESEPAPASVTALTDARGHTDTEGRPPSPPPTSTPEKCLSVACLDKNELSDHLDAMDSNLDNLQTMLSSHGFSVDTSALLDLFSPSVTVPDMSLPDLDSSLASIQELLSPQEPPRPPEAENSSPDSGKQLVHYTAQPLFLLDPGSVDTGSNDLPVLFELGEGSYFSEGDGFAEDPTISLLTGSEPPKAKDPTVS
# ELF4, sequence (Q99607 whole entry): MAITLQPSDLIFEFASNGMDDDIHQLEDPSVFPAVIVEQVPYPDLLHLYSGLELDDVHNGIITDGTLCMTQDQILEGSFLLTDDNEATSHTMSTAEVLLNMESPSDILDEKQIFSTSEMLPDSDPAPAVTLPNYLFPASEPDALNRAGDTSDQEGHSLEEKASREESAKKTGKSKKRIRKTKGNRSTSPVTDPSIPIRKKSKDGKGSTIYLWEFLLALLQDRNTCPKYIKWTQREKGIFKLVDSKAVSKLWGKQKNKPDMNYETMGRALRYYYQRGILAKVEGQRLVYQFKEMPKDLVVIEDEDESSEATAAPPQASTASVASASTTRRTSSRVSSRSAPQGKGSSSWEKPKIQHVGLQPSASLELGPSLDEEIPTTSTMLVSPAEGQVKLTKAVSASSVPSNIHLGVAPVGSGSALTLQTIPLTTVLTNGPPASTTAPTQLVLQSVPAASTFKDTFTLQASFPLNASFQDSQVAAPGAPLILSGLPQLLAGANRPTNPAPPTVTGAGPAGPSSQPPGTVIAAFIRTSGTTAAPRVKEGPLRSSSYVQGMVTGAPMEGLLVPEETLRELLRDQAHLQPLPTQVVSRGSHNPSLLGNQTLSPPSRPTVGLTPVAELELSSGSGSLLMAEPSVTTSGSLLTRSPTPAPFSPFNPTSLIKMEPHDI
# ETV1, sequence (P50549 whole entry): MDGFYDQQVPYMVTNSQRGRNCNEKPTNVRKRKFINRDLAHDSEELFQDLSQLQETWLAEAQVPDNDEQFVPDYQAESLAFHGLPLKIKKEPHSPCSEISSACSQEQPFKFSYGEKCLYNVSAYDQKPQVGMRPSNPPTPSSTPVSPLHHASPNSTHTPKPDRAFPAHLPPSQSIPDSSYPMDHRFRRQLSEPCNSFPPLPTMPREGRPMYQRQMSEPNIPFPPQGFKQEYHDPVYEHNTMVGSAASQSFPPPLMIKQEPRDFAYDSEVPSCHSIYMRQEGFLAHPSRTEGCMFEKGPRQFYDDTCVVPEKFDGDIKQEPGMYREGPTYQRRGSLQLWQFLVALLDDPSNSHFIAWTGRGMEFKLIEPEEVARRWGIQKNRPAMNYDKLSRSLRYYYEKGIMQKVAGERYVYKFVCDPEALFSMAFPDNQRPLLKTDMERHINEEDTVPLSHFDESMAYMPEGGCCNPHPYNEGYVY
# ETV5, sequence (P41161 whole entry): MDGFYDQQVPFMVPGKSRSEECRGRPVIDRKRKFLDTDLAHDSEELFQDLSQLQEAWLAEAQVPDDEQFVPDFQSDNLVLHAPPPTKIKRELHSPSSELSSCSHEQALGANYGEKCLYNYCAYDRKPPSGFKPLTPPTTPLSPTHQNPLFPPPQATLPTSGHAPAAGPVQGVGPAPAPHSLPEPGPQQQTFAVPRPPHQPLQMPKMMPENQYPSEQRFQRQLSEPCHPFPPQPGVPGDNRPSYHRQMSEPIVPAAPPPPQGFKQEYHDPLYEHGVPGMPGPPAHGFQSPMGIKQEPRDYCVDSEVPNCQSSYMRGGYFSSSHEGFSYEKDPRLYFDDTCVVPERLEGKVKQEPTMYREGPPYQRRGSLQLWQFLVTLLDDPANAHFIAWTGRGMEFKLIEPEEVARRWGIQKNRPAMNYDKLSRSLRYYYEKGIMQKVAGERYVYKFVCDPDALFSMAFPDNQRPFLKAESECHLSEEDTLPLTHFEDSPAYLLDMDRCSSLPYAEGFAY
# ETV6, sequence (P41212 whole entry): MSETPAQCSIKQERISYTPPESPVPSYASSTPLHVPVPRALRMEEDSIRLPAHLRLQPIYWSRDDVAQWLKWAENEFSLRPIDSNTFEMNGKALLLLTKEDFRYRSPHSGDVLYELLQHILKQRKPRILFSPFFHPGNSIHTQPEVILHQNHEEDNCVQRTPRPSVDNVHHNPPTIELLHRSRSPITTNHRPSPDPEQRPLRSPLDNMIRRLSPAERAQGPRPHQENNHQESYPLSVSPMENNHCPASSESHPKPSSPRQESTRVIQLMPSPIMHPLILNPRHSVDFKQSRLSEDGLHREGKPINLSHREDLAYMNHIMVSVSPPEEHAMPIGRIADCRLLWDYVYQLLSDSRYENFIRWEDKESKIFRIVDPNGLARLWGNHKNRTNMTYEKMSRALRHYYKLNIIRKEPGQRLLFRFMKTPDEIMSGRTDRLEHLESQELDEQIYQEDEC
# CRX, sequence (O43186 whole entry): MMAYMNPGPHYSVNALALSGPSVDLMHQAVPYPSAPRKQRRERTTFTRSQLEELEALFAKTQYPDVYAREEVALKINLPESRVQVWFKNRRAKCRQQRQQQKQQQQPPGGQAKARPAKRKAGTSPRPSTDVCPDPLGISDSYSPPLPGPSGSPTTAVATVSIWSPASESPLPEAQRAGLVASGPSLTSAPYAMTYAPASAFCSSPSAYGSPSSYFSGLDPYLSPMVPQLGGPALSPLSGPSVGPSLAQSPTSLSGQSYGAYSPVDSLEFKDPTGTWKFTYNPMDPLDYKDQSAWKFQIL
sequence,measurement,setting,value
TCCCCC,binding signal,FEV,"1.44 fold enrichment (6-mer frequency, TF over GST control)"
same,binding signal,ETV5,"1.48 fold enrichment (6-mer frequency, TF over GST control)"
same,binding signal,HSF1,"1.41 fold enrichment (6-mer frequency, TF over GST control)"
same,binding signal,SPIC,"1.44 fold enrichment (6-mer frequency, TF over GST control)"
same,binding signal,ELF4,"1.53 fold enrichment (6-mer frequency, TF over GST control)"
same,binding signal,ELK4,"1.57 fold enrichment (6-mer frequency, TF over GST control)"
same,binding signal,ETV2,"1.53 fold enrichment (6-mer frequency, TF over GST control)"
same,binding signal,ELF3,"1.42 fold enrichment (6-mer frequency, TF over GST control)"
same,binding signal,CRX,"1.45 fold enrichment (6-mer frequency, TF over GST control)"
same,binding signal,ETV1,"1.46 fold enrichment (6-mer frequency, TF over GST control)"
same,binding signal,ERF,"1.45 fold enrichment (6-mer frequency, TF over GST control)"
same,binding signal,ETV3L,"1.43 fold enrichment (6-mer frequency, TF over GST control)"
same,binding signal,ETS2,"1.42 fold enrichment (6-mer frequency, TF over GST control)"
same,binding signal,SPDEF,"1.35 fold enrichment (6-mer frequency, TF over GST control)"
same,binding signal,ETV7,"1.52 fold enrichment (6-mer frequency, TF over GST control)"
same,binding signal,ELF5,"1.7 fold enrichment (6-mer frequency, TF over GST control)"
same,binding signal,ETV3,"1.51 fold enrichment (6-mer frequency, TF over GST control)"
same,binding signal,ETV6,"1.56 fold enrichment (6-mer frequency, TF over GST control)"
